From PubChem
Only some compounds are listed: those with a hit (about 17% of all), similar ones and a draw of the others.
TDP1 cell CPT = DT40-hTDP1 cell growth loss with CPT; chicken DT40 Tdp1-/-;hTDP1 cells + 20 nM CPT, ATP luminescence, 48 h; Potency, µM (doses to about 46.2 µM), most hits filed as inhibitors; 420,000 compounds, 12% hits; also: nearly all actives have a fitted effect of over 55% in size
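Chicken DT40 Tdp1-/- cells complemented with human TDP1, 400 cells/well, exposed to compounds plus 20 nM camptothecin for at least 48 h at 37 C; viability read as ATP content by CellTiter-Glo luminescence.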
TGFb inhibitor = inhibitors of TGF-b signaling | HepG2 CAGA-GFP TGF-b/SMAD3 reporter, GFP fluorescence, 18 h; TGF-beta stimulated, 500 pg/mL final | Potency, µM (highest dose often 46.1 µM), most hits filed as inhibitors | 410,000 compounds, 1.2% hits | AID 588855; also: nearly all actives have a fitted effect of over 65% in size
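Cell-based qHTS in HEPG2 carrying a CAGA-GFP Smad reporter; compounds added before 500 pg/mL final TGF-beta, 18 h incubation at 37 degrees C, GFP fluorescence quantified per cell by imaging cytometry.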
ATXN viability = cell viability loss in ATXN counter-screen | 400,000 compounds, 0.49% hits | S2 cells (HEK-293 line with an ATXN2-luciferase reporter) viability, CellTiter-Fluor protease fluorescence, 24 h | AID 651635 | Potency, µM (titrated, usually from 56.7 µM), usual class: cytotoxic; also: nearly all actives have a fitted effect of over 40% in size
HepG2 viability = HepG2 cytotoxicity, counter-screen for TGF-b inhibitors; HepG2 CAGA-GFP viability, ATP luminescence, 18 h; Potency, µM (titrated, usually from 46.1 µM), usual class: cytotoxic; 410,000 compounds, 0.76% hits
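CellTiter-Glo luminescence gave cytotoxicity after 18 hours at 37 degrees C. The cells were HepG2 CAGA-GFP in 1% FBS DMEM, stimulated with 500 pg/mL TGF-beta after compound addition. %Activity was normalised to no-cell wells (complete cell-killing) and DMSO (no toxicity), and curves were fitted and classified.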
ATXN2 expr inh = inhibitors of ATXN2 expression. AID 1745845. Potency, µM (doses to about 57 µM), usual class: inhibitors. HEK-293 ATXN2-luciferase reporter, luminescence, 24 h. 360,000 compounds, 0.72% hits; also: nearly all actives have a fitted effect of over 55% in size
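qHTS (up to 57 uM final) was run with 24 h compound exposure of reporter cells at 37 °C. Each well was multiplexed: SteadyGlo luminescence measured ATXN2-luciferase expression after a fluorogenic Gly-Phe-AFC viability readout (25 uM final).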
TDP1 cell noCPT = qHTS for Inhibitors of human tyrosyl-DNA phosphodiesterase 1 (TDP1): qHTS in cells in absence of CPT. DT40 Tdp1-/- hTDP1 cells, no CPT, ATP luminescence, 48 h. Potency, µM (titrated, usually from 46.2 µM), most hits filed as inhibitors. 420,000 compounds, 15% hits. AID 686978, 2013; also: nearly all actives have a fitted effect of over 55% in size
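Growth kinetics read by CellTiter-Glo luminescence after ≥48 hr at 37 °C. Cells: DT40 Tdp1-/- stably carrying human TDP1, 400 per well, compound exposure in the absence of CPT (DMSO vehicle).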
Numbers stand for hits; . = inactive; ? = inconclusive; / = not tested or not shown; [ ] = remark or other dose. Calls follow the shape of the dose curve; as a rule, active = well fitted curve in the direction sought with a large enough effect; inconclusive = small, poorly fitted or top-dose-only effect, or another doubt; inactive = no such curve, though single readings can be large; an effect the other way counts as inactive or inconclusive.

SMILES	TDP1 cell CPT	TGFb inhibitor	ATXN viability	HepG2 viability	ATXN2 expr inh	TDP1 cell noCPT
COc1ccc(CCNC(=O)Cc2c(C)c3c(cc(C)c4c(C)coc43)oc2=O)cc1OC	18µM	.	/	.	/	21µM
CCC(C)NC(=O)c1ccc(CSCc2ccccc2Cl)o1 (stereo not given)	?	.	.	.	.	?
C/C(=N\Nc1nc(Cl)c(Cl)cc1Cl)c1ccc(S(=O)(=O)NCc2ccco2)cc1	?	?	?	.	.	20.6µM
c1ccc(Oc2c3ccccc3nc3ccccc23)cc1	?	?	?	.	.	21µM
O=C(NC1CCCCC1)c1cc2nc3c(c(C(F)(F)F)n2n1)CCCC3	?	.	.	.	.	20.6µM
O=C(c1ccc(COc2ccc(Cl)cc2)o1)N1CCN(Cc2ccc3c(c2)OCO3)CC1	?	.	?	.	?	11.2µM
CCC(=O)Nc1ccccc1Sc1ncnc2scc(-c3ccccc3)c12	.	.	.	.	.	.
COc1ccc(-c2cn[nH]c2-c2ccc(OCc3ccc(F)cc3)cc2O)cc1OC	21µM	14µM	?	.	?	23µM
CCOc1ccc(NC(=O)c2cnc(N3CCCCC3)c3ccccc23)cc1	21µM	.	/	.	/	13µM
CCCCN(CCCC)c1ccc(/C=C/c2ccnc3ccccc23)cc1	?	.	/	.	/	?
CCc1ccc(-n2c(=O)c3sc4ccccc4c3n(Cc3cccc(F)c3)c2=O)cc1	.	.	.	.	.	?
COc1ccc([C@H]2CC(=O)C=C(c3c(OC)cccc3OC)C2)cc1	2.9µM	.	.	.	.	2.1µM
COc1ccc(/C=C/C(=O)NC(=S)Nc2ccccc2)cc1OC	.	.	.	.	.	.
COc1ccc(NC(=O)COc2cccc3c2OC(C)(C)C3)cc1OC	20.6µM	.	.	.	.	13µM
CC(C)(C)Nc1nc(Cl)nc(NCc2ccccc2)n1	18µM	.	.	.	.	?
O=[N+]([O-])c1ccc(COc2ccc(-c3[nH]ncc3-c3ccccc3)c(O)c2)cc1	?	?	?	.	.	?
Cc1cc(C)nc(NC(=NCCc2c[nH]c3ccccc23)NC(=O)Nc2cccc([N+](=O)[O-])c2)n1	13µM	.	.	.	.	7.31µM
O=C1OC[C@@H]2CCCN2C(=O)[C@H](CC(=O)N(CCO)Cc2ccccc2)C/C=C\C[C@H]1Cc1ccc(F)cc1	?	.	.	.	.	?
CC(=O)N1CCN(C(=O)c2cc(S(=O)(=O)N3CCN(c4ccccc4)CC3)ccc2Cl)CC1	?	.	.	.	.	10µM
Cc1cccc(C)c1NC(=O)C[n+]1cc(-c2ccccc2)n2c1CCC2	.	.	.	.	.	.
COc1cc(C=NNc2ccc(S(=O)(=O)Nc3ccccc3C(=O)O)cc2[N+](=O)[O-])ccc1O	.	.	.	.	/	.
Cc1nc(Oc2ccccc2)c2ccccc2n1	.	.	?	.	.	?
c1coc(-c2nc3cc4ccccc4cc3nc2-c2ccco2)c1	/	?	/	.	/	/
C[C@]12C(=O)N(c3cccc(F)c3)C(=O)N1[C@@H]1c3ccccc3OC[C@@H]1[C@H]2c1ccccc1	11.6µM	.	.	.	.	20.6µM
COc1ccc(C(O)c2nc3ccccc3n2C(C)C)cc1 (stereo not given)	23µM	.	.	.	.	16µM
SMILES	TDP1 cell CPT	TGFb inhibitor	ATXN viability	HepG2 viability	ATXN2 expr inh	TDP1 cell noCPT
CC(C)C[C@@H]1CN=C(N)N1C[C@@H]1CCCN1C[C@@H](C(C)C)N1C[C@@H](Cc2ccccc2)N(CCCC2CCCC2)C1=N	?	.	.	.	.	?
Cc1ccc(NC(=O)CCC(=O)NNC(=S)Nc2ccc(F)cc2)c(C)c1	.	.	.	.	.	.
CCCCC(=O)Nc1cccc(OCc2cc(=O)n3ccccc3n2)c1	.	.	/	.	/	.
CCOC(=O)Cn1nc(-c2ccccc2)c(-c2ccccc2)nc1=O	.	.	.	.	.	.
C=CCn1c(O)c(C2=c3ccccc3=NC2=O)sc1=Nc1ccc(O)cc1	23.1µM	?	/	.	?	?
O=C(CN1CCN(S(=O)(=O)c2ccccc2)CC1)Nc1ccnn1C1CCCC1	.	.	.	.	/	?
O=C1CCCN1CCCNCCCn1cnc2c(OCc3ccccc3)ncnc21	?	.	.	.	.	.
COc1ccc(OC)c(CNS(=O)(=O)c2cc(CN3C(=O)c4cccnc4C3=O)ccc2OC)c1	.	.	.	.	.	.
CN(CC1COc2ccccc2O1)C(=S)NC1CCCCC1 (stereo not given)	?	?	.	.	.	?
COc1cc(NC(=O)C(c2ccccc2)c2ccccc2)c(C(=O)O)cc1OC	.	.	.	.	/	.
Cc1cccc(NC(=O)c2ccc(-n3ccnc3)nc2)c1	.	.	.	.	.	.
CCCOC(=O)c1ccc(NC(=O)c2ccccc2[N+](=O)[O-])cc1	?	.	.	.	.	.
COCCN(C(=O)c1ccc(COc2ccccc2)o1)c1c(N)n(CC(C)C)c(=O)[nH]c1=O	.	.	?	.	.	.
CCNC(=O)c1cc2c(=O)n3cccc(C)c3nc2n(CCc2ccccc2)c1=N	?	.	/	.	.	13µM
Cc1cc2c3c(c1)C1(C(=O)N3C(C)(C)CC2C)C(C#N)=C(N)OC2=C1C(=O)CC(C)(C)C2 (stereo not given)	.	.	.	.	.	?
COC(=O)c1cc2sc(Cl)cc2n1CC(=O)Nc1cc(C)cc(C)c1	20.6µM	.	.	.	.	?
CC(Nc1nc(-c2ccc(F)cc2)cs1)c1nc2cc(C(F)(F)F)ccc2n1CCOCCO (stereo not given)	?	.	.	.	.	?
CC1Sc2ccc(C(=O)N(CCc3ccccc3)Cc3ccccc3)cc2NC1=O (stereo not given)	21µM	?	.	.	/	?
COc1ccc(CCNC(=O)c2ccc(OCC(=O)N3CCOCC3)c(OC)c2)cc1OC	.	?	.	.	.	.
C=CCOc1ccc(CN(C)C(=O)CNC(=O)c2ccc(-c3ccccc3)cc2)cc1	?	?	.	.	.	21µM
COc1cc(/C=C(\NC(C)=O)C(=O)N2CCCCC2)ccc1OC(C)=O	.	.	.	.	.	.
O=C(CC(c1cccs1)N1Cc2ccccc2C1=O)Nc1ccccc1F (stereo not given)	?	.	.	.	.	21µM
CC1CCCN(C(=O)N2c3ccccc3Sc3ccccc32)C1 (stereo not given)	?	.	.	.	.	13µM
